# In PubChem BioAssay AID686979 (National Center for Advancing Translational Sciences (NCATS), 2013):
# Among all 420,000 compounds or so, about 50,000 (12%) were called active. Roughly 26% stayed inconclusive and do not appear here. The entries come from a sample that favours actives as a whole. Values without a mark were called inactive. Calls follow the shape of the dose curve; as a rule, active = well fitted inhibition curve with a large enough effect; inconclusive = small, poorly fitted or top-dose-only effect; inactive = flat fitted curve, though single readings scatter.
# Assay: qHTS for Inhibitors of human tyrosyl-DNA phosphodiesterase 1 (TDP1): qHTS in cells in presence of CPT; also: nearly all actives have a fitted effect of over 55% in size
# Settings: chicken DT40 Tdp1-/-;hTDP1 cells + 20 nM CPT, ATP luminescence, 48 h; series mostly up to 46.2 µM; activity change, negative = growth inhibition: at the top concentration
# Outline: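 Cell growth measured by CellTiter-Glo luminescence after a minimum 48 h, 37 C compound exposure with 20 nM CPT in Tdp1-knockout DT40 cells stably expressing hTDP1, seeded 400/well; qHTS titration format.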
# % is scaled to controls: 0 for no effect and ±100 for the full control effect; potency is read from the fitted curve at half-maximal effect.
Compound,"activity change, negative = growth inhibition",Potency
Cc1cccc(C(C)C)c1NC(=O)COC(=O)C1CC(=O)N(Cc2ccccc2)C1 (configuration not stated),-15.7%,–
O=C(c1ccco1)N1CCN(c2cccc(Cl)c2)CC1,-25.2%,–
Cc1c(Cl)cccc1NC(=S)NCC(O)c1ccccc1 (configuration not stated),4.14%,–
Fc1ccc(-c2csc(-c3ccc(C4SCCS4)cc3)n2)cc1F,-15.4%,–
CC(C#N)(NC(=O)CN1CCN(S(=O)(=O)c2cc(C(F)(F)F)ccc2Cl)CC1)C1CC1 (configuration not stated),-37.5%,–
COc1cccc(NC(=O)CN(C)C(=O)c2cc(C3CC3)nn2-c2ccccc2)c1,-10.6%,–
COc1ccc2[nH]cc(CCNc3cc(-c4ccccc4CN(C)C)ncn3)c2c1,-26.4%,–
COc1ccc(N=C2C=CC(=O)O2)cc1,–,5.17 µM (active)
COc1ccc(C2/C(=C(/O)c3ccc4c(c3)CC(C)O4)C(=O)C(=O)N2Cc2ccncc2)cc1 (configuration not stated),29.7%,–
COc1ccc(C(=O)OCC(=O)c2ccc(Cl)s2)c(OC)c1OC,-13.5%,–
CC(C)(C)c1ccc(C(=O)NCC(c2ccco2)S(=O)(=O)c2ccc(F)cc2)cc1 (configuration not stated),–,20.6 µM (active)
COc1ccc(/C(O)=C2\C(=O)C(=O)N(Cc3ccco3)C2c2ccc(OC)cc2OC)cc1 (configuration not stated),–,29.1 µM (active)
O=C(Nc1cccnc1)c1ccc(Cl)c([N+](=O)[O-])c1,10%,–
Cc1ccccc1C1=N/C(=C/c2cccnc2)C(=O)O1,-27.4%,–
O=C(CN1CCC(O)(c2ccccc2)CC1)Nc1ccc2c(c1)OCCO2,-0.373%,–
S=c1[nH]nc(-c2ccncc2)n1/N=C/c1ccccc1Cl,2%,–
CN=C1C=C/C(=N/N=c2\ccn(O)cc2C)C=C1C,2.23%,–
O=C(c1ccc2c(c1)C(=O)N(Cc1ccncc1)C2=O)N1CCN(S(=O)(=O)c2ccc(OC(F)(F)F)cc2)CC1,0.443%,–
C=CCOc1ccc(C(=O)Nc2ccccc2C(=O)N2CCCC2)cc1,-1.88%,–
COC(=O)c1scc(-c2ccc(C)cc2)c1S(=O)(=O)Nc1cc(Cl)c(OC)cc1OC,–,13 µM (active)
COc1ccc(CN2CCC(C)(Oc3cccc(F)c3)C2)c2ccccc12 (configuration not stated),–,23.1 µM (active)
COc1ccc(C)cc1NC(=O)CSc1cccc[n+]1[O-],1.37%,–

Compound,"activity change, negative = growth inhibition",Potency
COc1ccc(NC(=O)c2cc(-c3ccc(C)cc3)on2)cc1,9.84%,–
Cc1ccc(C(C[N+](=O)[O-])c2c(C)cc3ccccn23)cc1 (configuration not stated),–,10.3 µM (active)
O=C1OCCC1=COCCCCOC=C1CCOC1=O,-10.4%,–
O=C(Nc1ccc2oc(-c3ccc(O)c(Br)c3)nc2c1)c1cc2ccccc2o1,-2.63%,–
CCN1CCN(CC(=O)c2cc(OC)c(OC)c(OC)c2)CC1,-1.2%,–
O=C1Cc2cc(S(=O)(=O)Nc3cccc(F)c3)ccc2N1,-5.68%,–
COc1cc(CN2CCCN(C)CC2)c([N+](=O)[O-])cc1OC,-17.5%,–
O=C1CCC(C(=O)Nc2ccc(OC(F)F)cc2)N1 (configuration not stated),2.42%,–
CCCN1CCN(CCCNC(=O)c2cnn(-c3ccc(C)cc3)c2-n2cccc2)CC1,-24%,–
CCC1OC(C2CC2)CC2=C1C(=O)OC(C)(C)O2 (configuration not stated),-4.59%,–
O=C(CN1C(=O)CSC1=O)N1CCCC(Nc2ccc(F)cc2)C1 (configuration not stated),0.241%,–
Cc1ccc(C(=O)N2CCc3cc(CNC(=O)c4ccc(Br)cc4)ccc32)cc1,-84.3%,–
Cc1ccc(NC(=O)C2(N3CCC3=O)CCCCC2)cc1,2.09%,–
CCOC(=O)c1c(NC(=O)CSc2nnc(C)c(=O)[nH]2)sc2c1CCC2,-7.67%,–
O=C(NCc1ccc2c(c1)OCO2)C(=O)NCC1OCCN1S(=O)(=O)c1ccc(F)cc1 (configuration not stated),–,inactive
Cc1ccc2c(c1)N(CC(=O)N1CCOCC1)C(=O)CO2,18.3%,–
Cc1c(Cl)cccc1NC(=O)NCc1ccc(C)n1C,0.371%,–
Cc1c(/C=N\NC(=O)c2cc3ccccc3o2)c2ccccc2n1C,–,3.66 µM (active)
CC(=O)Nc1ccc(Nc2ncnc3c2nnn3Cc2ccccc2Cl)cc1,17.7%,–
C=CCn1c2ccccc2c2nnc(SC(CC)C(=O)Nc3nc(C)c(C(=O)OCC)s3)nc21 (configuration not stated),–,11.6 µM (active)
COC(=O)[C@H](Cc1ccccc1)NC(=O)Nc1ccc(OC)cc1,-1.58%,–
Cc1sc2ncn(CC(=O)NCCCC(=O)NCc3ccc(F)cc3)c(=O)c2c1C,1.23%,–

Compound,"activity change, negative = growth inhibition",Potency
COc1ccccc1CNC(=O)CCCn1c(=O)c2ccccc2n(CC(=O)Nc2ccc(C)cc2Cl)c1=O,–,14.6 µM (active)
O=C(COc1ccc(Cl)cc1)NCCC1=CCCCC1,-14.4%,–
CCCn1c2ccccc2c2cnn(CC(=O)NCC3CCN(Cc4ccc(C)cc4)CC3)c(=O)c21,–,20.6 µM (active)
COc1ccc(NC(=O)N2CC3(CCN(C(=O)c4cccn4C)CC3)C2)cc1,-10.5%,–
O=C(COC(=O)c1ncc(Cl)c(Cl)c1Cl)NCc1cccs1,-5.21%,–
CCCCNC(=O)OCCSCCS(=O)(=O)c1ccc(Cl)cc1,0.699%,–
Cc1cccc(NC(=O)CSc2nc3c(c(=O)[nH]2)CCC3)c1C,4.77%,–
CC(=O)Nc1ccc(S(=O)(=O)NCCC(=O)N2CCN(c3ccccc3Cl)CC2)cc1,–,20.6 µM (active)
C#CCN(C[C@H]1[C@H](OC(=O)NC2CCCC2)[C@H](OC(=O)NC2CCCC2)C[C@H]2C(=O)N(c3ccccc3)C(=O)[C@@H]12)S(=O)(=O)c1ccc(C)cc1,-3.61%,–
Cc1[nH]n(-c2ccccc2)c(=O)c1/C=N/NC(=O)c1ccoc1C,–,1.46 µM (active)
Cc1ccc(N(C)C(=O)C2CCN(S(=O)(=O)c3ccc4c(c3)CCCN4C(=O)C3CCC3)CC2)cc1,–,23.1 µM (active)
Cc1ccc(S(=O)(=O)N(C)C)cc1NC(=O)CN1c2cccc3cccc(c23)S1(=O)=O,-24.2%,–
CNc1cc(-c2c(C)noc2C)ncn1,–,13 µM (active)
COc1ccc(/C(N)=N/OC(=O)CCCc2ccccc2)cc1,4.34%,–
CCN(CC)C(=O)C1=C(C)N(Cc2ccc(F)cc2)C(=O)C(CC(=O)NC2CCCC2)C1 (configuration not stated),-16.9%,–
CC1(C(=O)Nc2cccc3c2CCCC3)CCN1C(=O)C1(c2ccccc2)CC1 (configuration not stated),–,16.4 µM (active)
Cc1ccc(-c2noc(-c3nnn(-c4cccc(C(F)(F)F)c4)c3N)n2)cc1,-7.25%,–
Cc1cc(C)n2nc(C(=O)OC(C)C(=O)c3cc(C)c(C)cc3C)nc2n1 (configuration not stated),9.74%,–
CC1(C)O[C@@H]2CC3C4C[C@H](F)C5=CC(=O)C=CC5(C)C4C(O)CC3(C)[C@]2(C(=O)CO)O1 (some centres not stated),-14.3%,–
COc1ccc(OCC(=O)NNC(=O)C2CCC2)cc1,-23.6%,–
CN(CCO)C(=O)c1nc[nH]c1C(=O)N(C)Cc1ccccc1,-26.5%,–
O=C(Nc1ccc(-c2ccc3nncn3n2)cc1)C1CCCCC1,-21.7%,–

Compound,"activity change, negative = growth inhibition",Potency
CC(C)OCCCn1c(SCC(=O)c2ccccc2)nc2c(sc3ccccc32)c1=O,6.91%,–
CC(C)N(C)C(=O)CCc1nnc(CCc2c[nH]c3ccccc23)o1,-6.4%,–
CCOC(=O)N1CCC(N2Cc3cccc(C(=O)Nc4ccc(S(=O)(=O)N(CC)CC)cc4)c3C2=O)CC1,-18.8%,–
Cc1ccc(N2C(=O)CN=C2Nc2nc(C)cc(C)n2)cc1,-2.45%,–
COc1cc(NC(=O)c2nc3ccccc3nc2C)cc(OC)c1OC,-29.3%,–
Cc1c(C(=O)NCC2CC2)sc(=O)n1Cc1cccc(F)c1,-13.6%,–
CCNC(=O)C1(C)CCN(C(=O)c2ccccc2)C1 (configuration not stated),-20.3%,–
COc1ccc(CCNC(=O)C(=O)NCC2CCNCC2)cc1OC,2.42%,–
COCCn1c(=O)[nH]c(=O)c2cc(C(=O)c3cc(OC)ccc3O)cnc21,-23.3%,–
COc1ccc(NC(=O)c2cc(-c3cc(OC)c(OC)c(OC)c3)nc3ccccc23)c(OC)c1,–,13 µM (active)
COc1ncc2nc(-c3ccc(Cl)cc3)c(=O)n(C)c2n1,1.69%,–
O=C(NCc1ccncc1)c1cccc(NS(=O)(=O)c2ccc(F)c(F)c2)c1,-24.5%,–
COc1cccc(OC)c1C(=O)N1CCN(Cc2ccccc2F)CC1,-3.78%,–
Cc1ccc2c(C)c(C(=O)N3CCC(N4CCC(C(=O)NC5CC5)CC4)CC3)oc2c1,-0.225%,–
CCC(C)(C)n1nnnc1C(c1ccccc1OC)N1CCSCC1 (configuration not stated),-10.4%,–
O=C(COc1ccccc1Cl)Nc1ccccc1C(=O)NC1CC1,–,23.1 µM (active)
COc1ccc(-c2cc(C(F)(F)F)n3nc(C(=O)N4CCOCC4)c(Cl)c3n2)cc1,–,16.4 µM (active)
COc1ccc(C(C#N)=C2C=CC(=NO)c3ccccc32)cc1,–,1.3 µM (active)
Cc1ccc(S(=O)(=O)n2nc(C)c(S(=O)(=O)N3CCCCCC3)c2C)cc1,-22.1%,–
O=C(NC1CCN(Cc2ccccc2)CC1)c1ccccc1F,-25.2%,–
CCCNC(=O)c1ccc(Cl)c(Cl)c1,-22%,–
CCn1c(=O)cc(O)c2ccccc21,2.66%,–

Compound,"activity change, negative = growth inhibition",Potency
Cc1cc(C)cc(OCC(=O)NC(C)c2ccccc2)c1 (configuration not stated),-1.12%,–
CCNC(=S)NNC(=O)C1CCN(Cc2ccccc2)CC1,-0.188%,–
CCOc1cc(/C=N/NC(=O)c2ccncc2)cc(Br)c1O,-2.85%,–
Cc1ccc(N2C(=O)C3C4C=CC(CC4)C3C2=O)cc1Br (configuration not stated),18.5%,–
COC(=O)c1cc(NC(=O)CCc2c(C)nc3c4c(C)cc(C)nc4nn3c2C)cc(C(=O)OC)c1,-8.98%,–
CC(C)[C@H]1CC[C@@H](C)C[C@H]1O,31.4%,–
Cc1onc(-c2c(F)cccc2Cl)c1C(=O)N(C)CC(=O)Nc1cccc(F)c1,10.5%,–
COc1cc(NC(=S)N2CCCC(C)C2)cc(OC)c1OC (configuration not stated),-22.1%,–
CC(C)CCOc1ccc(C(=O)Nc2cc(S(=O)(=O)N3CCOCC3)ccc2N2CCOCC2)cc1,–,9.2 µM (active)
Cc1cccc(NC(=O)CSc2ncc(-c3ccccc3)[nH]2)c1C,–,25.9 µM (active)
C#CCOCCOCCOCCNc1nc(N2CCOCC2)nc(N2CCN(C(=O)[C@H](Cc3ccc(O)cc3)n3cc(CCO)nn3)CC2)n1,-10%,–
CCc1ccc(NC(=O)COC(=O)c2cccs2)cc1,1.08%,–
O=C(CC12CC3CC(CC(C3)C1)C2)Nc1ccc2c(c1)COC2=O,–,13 µM (active)
O=C(CSC1CC(=O)N(CCc2ccccc2)C1=O)Nc1ccc(Cl)cc1 (configuration not stated),-10.4%,–
COc1cccc(NC(=O)CN(C)C(=O)c2cc(Cl)nc3ccccc23)c1,-8.6%,–
O=C(CSc1nccc(=O)[nH]1)Nc1ccc(N2CCOCC2)c(Cl)c1,-2.28%,–
Cc1ccc(CC2CC(=O)N(c3cc(C)ccc3C)C2=O)cc1 (configuration not stated),2.68%,–
CC1CCN(S(=O)(=O)c2ccc3ncn(CC(=O)N(C)C4CCCCC4)c(=O)c3c2)CC1,24.6%,–
Cc1nc2ccccc2n1CC(O)c1ccccc1 (configuration not stated),6.8%,–
